Several values for one entry are separate records, joined by “and”; a condition that tells them apart may be missing. Equal values may be shown once. Results filed as inconclusive are left out. Where a call stands in place of a potency, no number is given. Some structures have more than one record in an assay (separate samples or runs), and their calls can disagree. Activity calls are given as the source filed them. Unless noted, calls follow the shape of the dose curve; as a rule, active = well fitted curve in the direction sought with a large enough effect in the repeat runs; inconclusive = weak or mixed curves; inactive = no such curve, though single readings can be large; an effect the other way counts as inactive or inconclusive.
Experiments:
[1] = qHTS assay to identify small molecule agonists of the progesterone receptor (PR) signaling pathway - cell viability counter screen (AID 1346799; calls by dose curve; also: nearly all actives have a fitted effect of over 45% in size)
Method in brief: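 In parallel with the beta-lactamase readout, cytotoxicity toward PR-UAS-bla HEK293T cells was measured by CellTiter-Glo luminescence following 16 hr compound incubation in 2% charcoal-stripped FBS medium.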

[2] = qHTS assay to identify small molecule antagonists of the TGF-beta/Smad signaling pathway - cell viability counter screen (AID 1346824); also: nearly all actives have a fitted effect of over 50% in size; also: potency is read from the fitted curve at half-maximal effect
Method in brief: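 SBE-bla HEK 293T cells, incubated overnight, then compound plus 0.25 ng/mL TGF-beta1 (stock added) for 5 hr at 37 C. Viability was read in the same wells by CellTiter-Glo luminescence after 30 min at room temperature.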

[3] = Human pregnane X receptor (PXR) small molecule agonists, qHTS cell viability counter screen (AID 1346977); also: nearly all actives have a fitted effect of over 50% in size; also: potency is read from the fitted curve at half-maximal effect
Method in brief: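 Viability counter screen: CellTiter-Fluor signal in PXR-Luc HepG2 cells, 24hr compound exposure, 37C, 5% CO2.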

[4] = qHTS assay to identify small molecule agonists of the TGF-beta/Smad signaling pathway - cell viability counter screen (AID 1346829); also: nearly all actives have a fitted effect of over 45% in size; also: potency is read from the fitted curve at half-maximal effect
Method in brief: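 SBE-bla HEK 293T cells plated overnight, compound exposure 5 hr at 37 C. Viability read in the same wells by CellTiter-Glo luminescence after 30 min at room temperature, following the beta-lactamase read.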

[5] = qHTS assay to identify small molecule agonists of the TGF-beta/Smad signaling pathway (AID 1346859; active = well fitted activation curve with a large enough effect in the signal ratio in the repeat runs, not every such curve was filed as active; the % refers to the signal ratio; also: series mostly up to about 77 µM)
Method in brief: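 After overnight seeding, SBE-bla HEK 293T cells are dosed with compounds in DMSO and kept 5 hr at 37 C, 5% CO2. LiveBLAzer-type FRET substrate is then applied for 2 hr at room temperature.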

[6] = target: Thyrotropin-releasing hormone receptor (Homo sapiens) (UniProt P34981); test: qHTS assay to identify small molecule antagonists of the thyrotropin-releasing hormone receptor (TRHR) signaling pathway (AID 1346877; active = well fitted inhibition curve with a large enough effect in the repeat runs, not every such curve was filed as active; also: series mostly up to about 51 µM)
Thyrotropin-releasing hormone receptor (Homo sapiens), sequence (P34981 whole entry, looked up): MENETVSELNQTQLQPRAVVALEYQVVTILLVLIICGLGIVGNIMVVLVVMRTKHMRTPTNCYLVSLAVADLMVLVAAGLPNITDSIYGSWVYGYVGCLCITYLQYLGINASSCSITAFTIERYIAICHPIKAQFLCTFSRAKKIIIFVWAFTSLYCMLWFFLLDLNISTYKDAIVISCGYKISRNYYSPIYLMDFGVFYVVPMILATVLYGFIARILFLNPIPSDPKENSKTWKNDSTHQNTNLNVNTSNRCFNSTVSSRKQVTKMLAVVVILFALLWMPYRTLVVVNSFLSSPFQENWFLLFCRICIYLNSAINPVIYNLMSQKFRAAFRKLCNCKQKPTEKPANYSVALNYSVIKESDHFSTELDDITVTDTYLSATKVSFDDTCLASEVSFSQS
Method in brief: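 Screening used HEK293 cells engineered with TRHR, with a brief 5 min room-temperature compound exposure preceding addition of TRH to 1 nM. The read-out was kinetic calcium-dye fluorescence, concentration-response from 15 doses in triplicate.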

[7] = target: Thyrotropin-releasing hormone receptor (Homo sapiens) (UniProt P34981); test: qHTS assay to identify small molecule agonists of the thyrotropin-releasing hormone receptor (TRHR) signaling pathway (AID 1346891; calls by dose curve;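 also: HEK293 cells expressing TRHR with calcium dye readout; series mostly up to about 58 µM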)
Method in brief: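 Compounds were tested as agonists at 15 concentrations, in triplicate, on TRHR-Hek293 cells; calcium-sensitive dye fluorescence was recorded for 3 min following addition.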

[8] = Caspase-3/7 induction in HepG2 cells by small molecules, qHTS assay (AID 1346978); also: nearly all actives have a fitted effect of over 15% in size
Method in brief: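 Wild-type HepG2 cells, 2,000/well, settled 5 hr at 37 C and 5% CO2, then compound-treated for 17 hr; caspase-3/7 activity read by luminescent Caspase-Glo 3/7 after 30 min at room temperature.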

SMILES | Potency [1] | Potency [2] | Potency [3] | Potency [4] | Potency [5] | Potency [6] | outcome [7] | Potency [8]
CCOC(=O)c1ccc(C2CCC(NC[C@H](O)COc3ccc(O)c(NS(C)(=O)=O)c3)CC2)cc1 (stereo partly drawn) | inactive | inactive | 56.4 µM (active) |  |  |  |  | 
COc1ccc(-c2coc3cc(O)ccc3c2=O)cc1 |  | inactive | inactive | inactive | inactive | inactive | inactive | inactive
CCCCCCCCCCCCCC[N+](C)(C)C |  | 42.2 µM (active) and 54.9 µM (active) | 52.7 µM (active) and 27.3 µM (active) and 26.6 µM (active) | 54.9 µM (active) and inactive |  |  |  | inactive
CC1(C)CCC[C@]2(C)[C@H]3CC(=O)O[C@]3(C)CC[C@@H]12 | inactive | inactive | inactive | inactive |  |  | inactive | inactive
O=S(=O)(O)c1ccc(Nc2nc(Nc3ccc(/C=C/c4ccc(Nc5nc(Nc6ccc(S(=O)(=O)O)cc6)nc(N(CCO)CCO)n5)cc4S(=O)(=O)O)c(S(=O)(=O)O)c3)nc(N(CCO)CCO)n2)cc1 | inactive | inactive | inactive | inactive |  | inactive | inactive | inactive
Clc1ccnc(Cl)n1 | inactive | inactive | inactive | inactive | inactive | inactive | inactive | 
C#C[C@]1(OC(C)=O)CC[C@H]2[C@@H]3CCC4=C[C@@H](OC(C)=O)CC[C@@H]4[C@H]3CC[C@@]21C |  | inactive |  | inactive | inactive |  |  | inactive

Reference: PubChem BioAssay (Tox21)
